# Measured values reported in the supplement of paper PMC10646978.
# ± gives the standard deviation.
# How the values were obtained:
# Settings in all cases: modulator concentration 10 µM
# [1] = system: RAW-Dual (murine macrophage reporter line); test: NF-kB reporter (SEAP) activity fold change vs agonist alone; higher = enhanced NF-kB activity
# Method in brief: (§1)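 RAW-Dual murine macrophage reporter cells were seeded at 50 000 per well in 384-well plates and pre-incubated 1 hour at 37 °C with compound pin-transferred to 10 μM final. After 1 hour, a PRR agonist was added and cells incubated overnight. Supernatant NF-κB (SEAP, QUANTI-Blue, 620 nm absorbance) and IRF (Lucia luciferase, QUANTI-Luc, luminescence) signals were divided by the mean agonist-only control on the same plate to give fold change. Two replicate plates were averaged, with errors by propagation.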
# [2] = system: RAW-Dual (murine macrophage reporter line); test: IRF reporter (Lucia luciferase) activity fold change vs agonist alone; higher = enhanced IRF activity
# Method in brief: as §1
# [3] = system: RAW-Dual (murine macrophage reporter line); test: viability score (confluency relative to resting cells, overnight) (fraction); higher = more viable, active = viable (0.7 or more)
# Method in brief: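 Confluency was the readout: RAW-Dual macrophages were imaged with IncuCyte after an overnight exposure to compound at 10 μM final. IncuCyte software produced two masks over all imaged wells. The viability score expresses confluency against resting cells, and both masks had to exceed 70% of resting cells for a compound to meet the cutoff.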
# [4] = agonist: CpG ODN 1826 0.5 ug/mL
Structure (SMILES),"NF-kB reporter [1, 4]",NF-kB reporter ([1]; agonist: LPS 0.1 ug/mL),NF-kB reporter ([1]; agonist: MPLA […]),IRF reporter ([2]; agonist: 3'3'-cGAMP 10 ug/mL),IRF reporter ([2]; agonist: LPS 0.1 ug/mL),IRF reporter ([2]; agonist: MPLA […]),viability score [3]
COc1cccc(-c2csc(NC(=O)C3CC3)n2)c1,1.16 ± 0.19,1.44 ± 0.11,1.31 ± 0.17,1.19 ± 0.053,1.26 ± 0.26,1.35 ± 0.14,1 (active)
Cc1c(OCc2ccc(Cl)cc2)ccc2c(C(F)(F)F)cc(=O)oc12,0.758 ± 0.059,0.94 ± 0.048,1.11 ± 0.17,0.802 ± 0.042,1.06 ± 0.062,1.07 ± 0.094,1.02 (active)
O=C(O)CCCCCN1C(=O)c2ccccc2C1=O,0.968 ± 0.089,0.988 ± 0.074,1.04 ± 0.099,1.03 ± 0.034,1.35 ± 0.19,1.5 ± 0.23,1.03 (active)
CC1(C)CC(=O)C2=C(C1)OC(N)=C(C#N)C21CCCCC1,1.01 ± 0.18,0.866 ± 0.07,0.895 ± 0.14,0.867 ± 0.024,1.13 ± 0.15,1.18 ± 0.14,1 (active)
O=C(O)CC(c1ccccc1)N1C(=O)c2ccccc2C1=O (centres undefined),0.999 ± 0.17,1.04 ± 0.13,0.963 ± 0.11,0.976 ± 0.044,1.24 ± 0.22,1.3 ± 0.21,1 (active)
NCC(O)(c1ccc(Cl)cc1)c1ccc(Cl)cc1,0.85 ± 0.14,1.12 ± 0.12,1.03 ± 0.11,1.01 ± 0.036,1.32 ± 0.25,1.41 ± 0.22,0.996 (active)
COc1ccc(N(CC(=O)NCCc2ccc(OC)c(OC)c2)S(=O)(=O)c2ccc(OC)c(OC)c2)cc1,0.951 ± 0.083,0.994 ± 0.062,0.934 ± 0.12,1.01 ± 0.041,1.44 ± 0.18,1.2 ± 0.11,1.01 (active)
C=C1C(=O)O[C@@H]2[C@H]3O[C@]3(C)CC/C=C(\C)CC[C@@H]12 [Prestw-550],0.314 ± 0.019,0.312 ± 0.036,0.108 ± 0.0071,0.0909 ± 0.0037,0.0437 ± 0.0043,0.0367 ± 0.005,0.495 (inactive)
CCn1cc(C(=O)O)c(=O)c2cc(F)c(N3CCN(C)CC3)cc21.CS(=O)(=O)O.O.O,0.788 ± 0.11,1.13 ± 0.13,0.897 ± 0.05,0.863 ± 0.026,1.37 ± 0.12,1.07 ± 0.16,0.991 (active)
CS(=O)(=O)N(CC(=O)N1CCCCCC1)c1ccc(Cl)c(C(F)(F)F)c1,0.958 ± 0.11,1.21 ± 0.081,0.958 ± 0.036,0.974 ± 0.12,1.13 ± 0.15,1.15 ± 0.24,1 (active)
CN1CCN(S(=O)(=O)c2ccc(-c3ccc(S(=O)(=O)N4CCN(C)CC4)cc3)cc2)CC1,0.865 ± 0.048,1.06 ± 0.074,0.955 ± 0.06,1.04 ± 0.043,1.45 ± 0.15,1.1 ± 0.098,0.999 (active)
Oc1cc(O)c2c(c1)OC(c1ccc(O)c(O)c1)C(O)C2 (centres undefined),0.936 ± 0.098,0.859 ± 0.087,1.05 ± 0.1,0.891 ± 0.028,1.13 ± 0.17,1.29 ± 0.32,1.06 (active)
COc1ccc(CC(=O)Nc2ccc(C)c(N3CCCCC3=O)c2)cc1OC,1.42 ± 0.34,1.18 ± 0.09,1.06 ± 0.071,0.937 ± 0.059,0.98 ± 0.14,1.06 ± 0.12,1 (active)
CCN1C(=O)C(=Cc2nc3ccccc3c(=O)n2-c2ccc(C)cc2)c2ccccc21,1.06 ± 0.085,1.08 ± 0.071,0.994 ± 0.077,0.89 ± 0.035,1.55 ± 0.28,1.11 ± 0.078,1.01 (active)
Oc1nc[nH]n1,1.05 ± 0.087,0.927 ± 0.067,1.02 ± 0.022,1 ± 0.06,0.923 ± 0.04,0.838 ± 0.074,1 (active)
C=C(Br)Cn1c(COc2ccccc2)nc2ccccc21,0.562 ± 0.098,1.06 ± 0.12,1.05 ± 0.084,1.12 ± 0.036,1.19 ± 0.28,1.19 ± 0.15,0.991 (active)
Fc1ccc(Nc2nc(NN=Cc3c[nH]nc3-c3ccccc3)nc(N3CCOCC3)n2)cc1,0.537 ± 0.044,0.981 ± 0.071,2.12 ± 0.2,1 ± 0.1,1.57 ± 0.21,2.78 ± 0.4,0.875 (active)
Cc1cccc(C(=O)Nc2cccc([N+](=O)[O-])c2C)c1,1.1 ± 0.067,1 ± 0.062,0.86 ± 0.095,0.964 ± 0.04,1.33 ± 0.15,1.12 ± 0.099,0.992 (active)
Cc1ccc(OCCCOc2cccc3cccnc23)c(C)c1,0.854 ± 0.11,1.1 ± 0.073,1.62 ± 0.11,0.932 ± 0.07,1.26 ± 0.14,2.82 ± 0.39,0.895 (active)
Cc1ccc(-c2cc(C(F)(F)F)nn2-c2ccc(S(N)(=O)=O)cc2)cc1,0.337 ± 0.026,0.481 ± 0.03,0.59 ± 0.078,1.1 ± 0.091,0.848 ± 0.052,0.984 ± 0.087,0.183 (inactive)
CCOC(=O)C1=C(C)N(c2ccc(OC)cc2)C(=O)C1=Cc1ccc(C(C)C)cc1,0.903 ± 0.067,1.01 ± 0.083,0.804 ± 0.1,0.883 ± 0.03,1.36 ± 0.21,1.33 ± 0.12,0.997 (active)
Cl.Cl.Clc1ccc(Nc2nnc(Cc3ccncc3)c3ccccc23)cc1,1.04 ± 0.15,1 ± 0.24,1.14 ± 0.31,0.628 ± 0.021,1.12 ± 0.2,0.926 ± 0.14,0.979 (active)
CCCNCC(O)COc1ccccc1C(=O)CCc1ccccc1 (centres undefined),0.639 ± 0.086,0.988 ± 0.098,1.21 ± 0.066,0.989 ± 0.07,0.948 ± 0.095,0.869 ± 0.16,0.826 (active)
O=C(c1cc2ccccc2o1)N1CC(N2C(=O)CCC2=O)C1,0.894 ± 0.054,0.957 ± 0.076,1.05 ± 0.066,1.03 ± 0.055,1.32 ± 0.26,1.44 ± 0.38,0.985 (active)
CC(C)NCC(O)COc1cccc2ccccc12 (centres undefined) [Prestw-1075],1.02 ± 0.064,0.92 ± 0.11,1.05 ± 0.043,0.896 ± 0.032,0.929 ± 0.071,0.918 ± 0.09,0.985 (active)
NC[C@H]1CC[C@H](C(=O)O)CC1,0.939 ± 0.1,1.06 ± 0.073,0.958 ± 0.021,0.993 ± 0.14,1.01 ± 0.061,1.13 ± 0.11,0.999 (active)
CCOC(=O)C(CCc1ccccc1)NC(C)C(=O)N1C(C(=O)O)CC2CCCCC21 (centres undefined),0.994 ± 0.11,0.925 ± 0.068,1.08 ± 0.1,0.953 ± 0.045,1.24 ± 0.2,1.27 ± 0.29,1.05 (active)
